The target in experiment [1] is Thyrotropin receptor (Homo sapiens) (UniProt P16473). Briefly: qHTS Assay for Antagonists of the Thyroid Stimulating Hormone Receptor (AID 488980). Note: 0% is about no effect. The note with it: TSHR-expressing cells, cAMP antagonist read-out; series mostly up to 57.5 µM. The method, boiled down: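 Inhibition of TSH-stimulated cAMP accumulation was quantified by homogeneous time-resolved FRET in TSHR-transfected HEK293 cells. Agonist: TSH, 4 nM final (EC80).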
(Quantitative high-throughput screening tests each substance at several concentrations.)

The target of experiment [2] is D(1A) dopamine receptor (Homo sapiens) (UniProt P21728). Briefly: HTS Assay for Allosteric Agonists of the Human D1 Dopamine Receptor: Primary Screen for Agonists (AID 488981). Note: 0% is about no effect. The note with it: Inducible HEK293 T-REx D1 cells, calcium-flux fluorescence, 180 s kinetic; series mostly up to 41.8 µM. In outline:
(§1)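 Tetracycline-induced HEK293 T-REx cells force-coupled to calcium signalling were incubated overnight at 30 C and dye-loaded at room temperature. Calcium flux over 180 s after compound addition flagged agonists; a further 180 s read after EC20 dopamine flagged potentiators.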

Experiment [3] shares this target. Briefly: HTS Assay for Allosteric Agonists of the Human D1 Dopamine Receptor: Primary Screen for Potentiators (AID 488982). Note: 0% is about no effect. Conditions: HEK293 T-REx D1 inducible cells, calcium flux, kinetic fluorescence; series mostly up to 8.37 µM. In outline:
as §1

For experiment [4] the target is unchanged. Description: HTS Assay for Allosteric Agonists of the Human D1 Dopamine Receptor: Primary Screen for Antagonists (AID 488983).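 Note: calcium flux response to an EC80 dopamine challenge measured with no-wash dye; % is set by controls: 0 for no effect and ±100 for the full control effect; nearly all actives have a fitted effect of over 65% in size.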 Conditions: D1 receptor cell assay, antagonist mode, qHTS titration; series mostly up to 41.8 µM. In outline: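 Screening of inducible HEK293 T-REx D1 cells: compound first, EC80 dopamine 180 s later, each phase read kinetically for calcium over 180 s.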

The nature of experiment [5]: Validation screen for small molecules that induce genotoxicity in human embryonic kidney (HEK293T) cells expressing luciferase-tagged ELG1 (AID 493106). Note: 0% is about no effect. Conditions: luminescence; series mostly up to 46.1 µM. In outline:
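Reporter-gene quantitative HTS in HEK293T cells carrying luciferase-tagged ELG1, whose level climbs under genotoxic stress. Compound exposure lasts 16 hr at 37 °C before luciferase detection.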

Experiment [6] addresses ATPase family AAA domain-containing protein 5 (Homo sapiens) (UniProt Q96QE3). Description: Validation screen for small molecules that inhibit ELG1-dependent DNA repair in human embryonic kidney (HEK293T) cells expressing luciferase-tagged ELG1 (AID 493107).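 Note: cells co-treated with the DNA-damaging agent 5-fluorouridine alongside compound; % is set by controls: 0 for no effect and ±100 for the full control effect; inhibitors lower the ELG1-luciferase luminescence signal; nearly all actives have a fitted effect of over 70% in size.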 The note with it: HEK293T ELG1-luciferase level, luminescence, 5-fluorouridine co-treatment, 16 h; series mostly up to 46.1 µM. The method, boiled down:
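Quantitative HTS in HEK293T cells carrying luciferase-tagged ELG1, stimulated with 5-fluorouridine alongside compound for 16 hr. Loss of luciferase signal marks inhibition of ELG1 response.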

Experiment [7] addresses Thyrotropin-releasing hormone receptor (Homo sapiens) (UniProt P34981). Description: qHTS for Small Molecule Agonists and Allosteric Enhancers of Human TRH Receptor: Validation Screen for Agonists (AID 493127;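 active = calcium activation more than 3 SD above the typical response in the agonist read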;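 note: intracellular calcium rise by fluo-8 fluorescence before TRH EC20 addition; 0% is about no effect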). Conditions: TRH receptor agonist cell assay; at 2 µM; stronger effect = higher value. In outline:
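Gq-coupled calcium mobilization in TRHR cells after compound addition, monitored kinetically with fluo-8 dye on an FDSS reader.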

A short description of experiment [8]: Nrf2 qHTS screen for inhibitors: Validation (AID 493153; active = well fitted inhibition curve with a large enough effect in the main read-out, with a control signal flat, not every such curve was filed as active). Conditions: A549 ARE-Fluc reporter, 18-24 h; Potency: luciferase luminescence; viability change: measured here: cytotoxicity max response; luciferase luminescence, at 46.1 µM (top of the series). The method, boiled down:
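Dose-response validation uses reporter A549 cells with firefly luciferase under an antioxidant response element. Compounds stay on cells 18-24 h at 37°C, and luminescence indicates Nrf2-driven transcription.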

A short description of experiment [9]: qHTS for Inhibitors of Cell Surface uPA Generation: Validation Assay (AID 493164).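 Note: RAW 264.7 macrophage cells exposed to compound for 18 h; 0% is about no effect.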 Conditions: mouse cells, plasminogen activation; series mostly up to 38.3 µM. The method, boiled down: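 RAW 264.7, 4000 cells/well, o/n plating; cpd 7-pt 1:5 dilution 2.45 nM–38.3 uM final; 18 h, 37 C/5% CO2; ATP-Lite, 5 s luminescence exposure.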
In experiment [10] the target is Galactokinase (Homo sapiens) (UniProt P51570). Briefly: qHTS Validation Assay for Inhibitors of Human Galactokinase (GALK) (AID 493189). Note: 0% is about no effect. The note with it: purified human GALK enzyme activity, qHTS 7-point titration; series mostly up to 57.5 µM. In outline:
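Enzyme activity is inferred from ATP consumption: human GALK phosphorylates galactose (100 uM) using 35 uM ATP for 1 h at room temperature, and luciferase-based Kinase-Glo Plus reports unconsumed ATP.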

A short description of experiment [11]: Validation screen for small molecules that induce DNA re-replication in SW480 colon adenocarcinoma cells (AID 504364). Note: 0% is about no effect. The note with it: DNA re-replication phenotype (high-content imaging); series mostly up to 46.1 µM. In outline: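 Cells are treated 48 hr with test compound, stained 40 min with Hoechst at 37 C, and scanned for nuclear fluorescence; compounds inducing re-replication increase nuclei with elevated intensity.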

Experiment [12] has as its target Peptidyl-prolyl cis-trans isomerase NIMA-interacting 1 (Homo sapiens) (UniProt Q13526). Description: qHTS Validation Assay to Find Inhibitors of Pin1 (AID 504536; active = well fitted inhibition curve with a large enough effect in the polarisation, with a control signal flat, not every such curve was filed as active; the % refers to the polarisation;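 note: 0% = full Pin1 enzyme wells and -100% = no-enzyme wells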). The note with it: Pin1 fluorescence polarization peptide binding assay; series mostly up to 57.5 µM. The method, boiled down: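 Fluorescence polarization competition: compounds (titration) displace HiFluor-488-labeled Pin1-1b peptide from Pin1 (0.3 uM final) in pH 7.5 HEPES buffer with DTT, 10 min at room temperature; %Activity normalized to no-enzyme wells, curves fitted.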

The target of experiment [13] is Phosphoglycerate kinase, glycosomal (Trypanosoma brucei brucei) (UniProt P07378). Description: qHTS Validation Assay to Find Inhibitors of Phosphoglycerate Kinase (AID 504547).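 Note: control wells lack PGK and mark full inhibition.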 The note with it: enzymatic PGK inhibition, coupled luminescence read-out; series mostly up to 57.5 µM. The method, boiled down:
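Substrate/PGK mix plus compound; reaction started with GAPDH (100nM final) to form 1,3-BPG; 60 min RT; Kinase-Glo Plus 10 min; luminescence. TEA 100mM pH 7.6, MgCl2 5mM, Tween-20 0.01%.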

For experiment [14], the target named is phosphoglycerate mutase (Leishmania major) (UniProt Q4Q090). Description: qHTS Validation Assay to Find Inhibitors of Phosphoglycerate Mutase (AID 504548).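 Note: end-point luminescence from Kinase-GloPlus after the PGAM reaction; % is set by controls: 0 for no effect and ±100 for the full control effect.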 The note with it: biochemical enzyme activity; Potency: inhibition qHTS; series mostly up to 57.5 µM. In outline:
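Inhibition of L. major PGAM was assessed by Kinase-GloPlus luminescence following a 45-minute room-temperature reaction with enzyme at 1.25nM final.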

Experiment [15] has as its target Ubiquitin carboxyl-terminal hydrolase 1 (Homo sapiens) (UniProt O94782). Description: Inhibitors of USP1/UAF1: Pilot qHTS (AID 504865).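 Note: rhodamine fluorescence freed from ubiquitin-rhodamine substrate followed over time; top concentration of the series differs between compounds; % is set by controls: 0 for no effect and ±100 for the full control effect; nearly all actives have a fitted effect of over 35% in size.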 The note with it: purified USP1/UAF1, Ub-rhodamine cleavage fluorescence; series mostly up to 114 µM. In outline: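 Enzyme-free wells gave the negative control, while test wells held 1nM USP1/UAF1 preincubated with compound for 15 min at room temperature. Ub-Rho at 150nM final started the reaction, and fluorescence at 480/540 nm was recorded kinetically.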

A short description of experiment [16]: qHTS for Inhibitors of ATXN expression: Validation of Cytotoxic Assay (AID 588349).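 Note: cells exposed to compound for 72 hr; % is set by controls: 0 for no effect and ±100 for the full control effect.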 The note with it: cytotoxicity counter-screen for ATXN expression inhibitors, cell viability; series mostly up to 57.1 µM. The method, boiled down:
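HEK293, compound dose series, 72 hr / 37 degrees C; viability via CellTiter Glo (intracellular ATP).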

Experiment [17] in a line: qHTS for Inhibitors of ATXN expression: Validation (AID 588378). Note: % is set by controls: 0 for no effect and ±100 for the full control effect; nearly all actives have a fitted effect of over 75% in size. Conditions: cell-based ATXN2 expression reporter assay, luminescence; series mostly up to 57.1 µM. The method, boiled down: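 After a 2 h attachment and 24 h compound incubation, HEK293-ATXN2-FFLuc wells are read for fluorescence at 405 nm excitation/525 nm emission as a viability measure, then for Bright-Glo luminescence reflecting ATXN2 expression.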

For experiment [18], the target named is Transient receptor potential cation channel subfamily V member 1 (Homo sapiens) (UniProt Q8NER1). Description: HTS Assay for Compounds that Act as Enhancers of the Vanilloid Receptor 1 (AID 488979). Note: 0% is about no effect. The note with it: TRPV1-expressing cells, enhancer of channel activity, stimulated with capsaicin at EC20; series mostly up to 41.7 µM. The method, boiled down: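 TRPV1-expressing cells loaded with Fluo-8 calcium dye; compounds added and calcium influx read kinetically for 3 min (agonist phase), then capsaicin at EC20 added and read 2 min more for enhancement. Fluorescence ex 480/em 520 nm.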

Results filed as inconclusive are left out. Activity calls are given as the source filed them. Unless noted, calls come from the whole dose curve; as a rule, active = well fitted curve in the direction sought with a large enough effect; inconclusive = small, poorly fitted or top-dose-only effect, or another doubt; inactive = no such curve, though single readings can be large; an effect the other way counts as inactive or inconclusive.

Sequence of D(1A) dopamine receptor (Homo sapiens) (P21728 whole entry, looked up): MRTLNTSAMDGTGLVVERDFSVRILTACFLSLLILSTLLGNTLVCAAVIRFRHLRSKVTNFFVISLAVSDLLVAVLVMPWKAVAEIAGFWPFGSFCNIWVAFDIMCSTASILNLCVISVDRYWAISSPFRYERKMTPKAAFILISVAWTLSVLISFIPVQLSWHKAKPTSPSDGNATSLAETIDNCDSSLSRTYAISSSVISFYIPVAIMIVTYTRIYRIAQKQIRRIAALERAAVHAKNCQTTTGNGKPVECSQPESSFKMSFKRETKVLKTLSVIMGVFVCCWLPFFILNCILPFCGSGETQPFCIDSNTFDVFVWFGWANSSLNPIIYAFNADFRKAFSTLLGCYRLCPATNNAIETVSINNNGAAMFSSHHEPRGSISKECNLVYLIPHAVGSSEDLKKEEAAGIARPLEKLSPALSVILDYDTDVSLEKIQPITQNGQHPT
Sequence of Peptidyl-prolyl cis-trans isomerase NIMA-interacting 1 (Homo sapiens) (Q13526 whole entry, looked up): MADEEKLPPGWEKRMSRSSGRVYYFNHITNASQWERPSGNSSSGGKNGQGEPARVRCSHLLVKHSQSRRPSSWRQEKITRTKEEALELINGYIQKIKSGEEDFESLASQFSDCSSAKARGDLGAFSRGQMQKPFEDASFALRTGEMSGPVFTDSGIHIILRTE
Sequence of phosphoglycerate mutase (Leishmania major) (Q4Q090 1-553): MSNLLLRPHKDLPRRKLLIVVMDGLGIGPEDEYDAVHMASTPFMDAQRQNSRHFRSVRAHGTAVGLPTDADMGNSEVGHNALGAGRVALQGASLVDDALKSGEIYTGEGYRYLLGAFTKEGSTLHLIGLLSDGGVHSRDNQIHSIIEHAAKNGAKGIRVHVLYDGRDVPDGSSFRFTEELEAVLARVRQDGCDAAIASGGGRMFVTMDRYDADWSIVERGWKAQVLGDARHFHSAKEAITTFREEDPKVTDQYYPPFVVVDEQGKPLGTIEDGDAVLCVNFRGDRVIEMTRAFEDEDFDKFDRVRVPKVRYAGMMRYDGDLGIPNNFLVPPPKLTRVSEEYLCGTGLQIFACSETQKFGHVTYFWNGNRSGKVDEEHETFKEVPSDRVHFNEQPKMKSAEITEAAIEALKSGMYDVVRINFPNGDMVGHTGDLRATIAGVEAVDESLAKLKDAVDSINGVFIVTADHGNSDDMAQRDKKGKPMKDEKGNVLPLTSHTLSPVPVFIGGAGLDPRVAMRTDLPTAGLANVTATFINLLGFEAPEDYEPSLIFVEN
Sequence of Galactokinase (Homo sapiens) (P51570 whole entry, looked up): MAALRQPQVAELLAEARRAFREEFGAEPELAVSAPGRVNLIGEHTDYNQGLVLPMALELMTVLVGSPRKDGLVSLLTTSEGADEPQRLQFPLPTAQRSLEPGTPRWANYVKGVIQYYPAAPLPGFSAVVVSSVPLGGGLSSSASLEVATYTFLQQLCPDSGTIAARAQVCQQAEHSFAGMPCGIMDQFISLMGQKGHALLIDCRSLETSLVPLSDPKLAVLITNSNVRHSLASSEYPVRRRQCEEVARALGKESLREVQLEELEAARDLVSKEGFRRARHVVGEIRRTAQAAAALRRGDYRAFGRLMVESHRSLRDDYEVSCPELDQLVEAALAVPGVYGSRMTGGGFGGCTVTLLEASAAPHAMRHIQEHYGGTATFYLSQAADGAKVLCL
Sequence of Thyrotropin-releasing hormone receptor (Homo sapiens) (P34981 whole entry, looked up): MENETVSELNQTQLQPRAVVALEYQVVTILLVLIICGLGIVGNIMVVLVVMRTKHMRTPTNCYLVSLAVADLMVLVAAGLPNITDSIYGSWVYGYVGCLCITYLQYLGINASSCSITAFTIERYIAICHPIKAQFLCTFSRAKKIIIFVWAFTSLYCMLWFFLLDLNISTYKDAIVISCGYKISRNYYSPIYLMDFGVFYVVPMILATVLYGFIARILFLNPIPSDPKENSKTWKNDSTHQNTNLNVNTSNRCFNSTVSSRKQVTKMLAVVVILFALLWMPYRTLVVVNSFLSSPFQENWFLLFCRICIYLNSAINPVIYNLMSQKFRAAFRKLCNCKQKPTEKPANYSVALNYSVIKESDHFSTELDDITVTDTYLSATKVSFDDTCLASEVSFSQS
Sequence of Phosphoglycerate kinase, glycosomal (Trypanosoma brucei brucei) (P07378 whole entry, looked up): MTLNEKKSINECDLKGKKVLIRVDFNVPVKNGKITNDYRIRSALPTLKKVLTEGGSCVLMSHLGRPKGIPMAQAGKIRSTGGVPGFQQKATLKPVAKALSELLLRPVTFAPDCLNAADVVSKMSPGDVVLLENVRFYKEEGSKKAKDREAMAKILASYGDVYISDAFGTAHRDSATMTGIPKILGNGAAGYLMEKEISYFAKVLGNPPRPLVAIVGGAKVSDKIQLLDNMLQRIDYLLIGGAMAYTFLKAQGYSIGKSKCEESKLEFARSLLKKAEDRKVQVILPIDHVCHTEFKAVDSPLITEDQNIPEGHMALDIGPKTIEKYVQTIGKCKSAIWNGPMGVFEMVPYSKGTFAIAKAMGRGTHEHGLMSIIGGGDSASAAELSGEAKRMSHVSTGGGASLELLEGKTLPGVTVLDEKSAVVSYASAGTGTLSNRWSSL
Sequence of Thyrotropin receptor (Homo sapiens) (P16473 whole entry, looked up): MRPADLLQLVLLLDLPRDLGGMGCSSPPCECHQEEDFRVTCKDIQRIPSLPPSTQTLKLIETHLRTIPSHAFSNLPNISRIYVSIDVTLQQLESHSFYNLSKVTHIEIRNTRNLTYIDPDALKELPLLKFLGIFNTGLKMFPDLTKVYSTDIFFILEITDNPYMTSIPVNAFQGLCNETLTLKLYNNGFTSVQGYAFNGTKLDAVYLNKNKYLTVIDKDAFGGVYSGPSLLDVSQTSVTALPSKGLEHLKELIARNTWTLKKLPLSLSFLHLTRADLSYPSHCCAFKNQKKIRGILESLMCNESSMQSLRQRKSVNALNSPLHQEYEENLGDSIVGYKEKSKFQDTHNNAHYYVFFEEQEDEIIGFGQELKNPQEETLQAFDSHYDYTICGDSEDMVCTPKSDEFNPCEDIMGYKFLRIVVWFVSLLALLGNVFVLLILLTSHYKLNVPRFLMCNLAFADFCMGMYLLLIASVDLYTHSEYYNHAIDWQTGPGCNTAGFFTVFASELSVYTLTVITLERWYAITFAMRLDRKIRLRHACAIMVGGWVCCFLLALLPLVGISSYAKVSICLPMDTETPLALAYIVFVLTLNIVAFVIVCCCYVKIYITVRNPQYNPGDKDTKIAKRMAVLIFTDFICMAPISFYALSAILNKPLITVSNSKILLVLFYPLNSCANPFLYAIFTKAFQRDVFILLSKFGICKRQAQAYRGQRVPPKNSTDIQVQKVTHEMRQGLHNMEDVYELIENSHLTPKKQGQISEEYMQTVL
Sequence of ATPase family AAA domain-containing protein 5 (Homo sapiens) (Q96QE3 whole entry, looked up, the tested form may be a part): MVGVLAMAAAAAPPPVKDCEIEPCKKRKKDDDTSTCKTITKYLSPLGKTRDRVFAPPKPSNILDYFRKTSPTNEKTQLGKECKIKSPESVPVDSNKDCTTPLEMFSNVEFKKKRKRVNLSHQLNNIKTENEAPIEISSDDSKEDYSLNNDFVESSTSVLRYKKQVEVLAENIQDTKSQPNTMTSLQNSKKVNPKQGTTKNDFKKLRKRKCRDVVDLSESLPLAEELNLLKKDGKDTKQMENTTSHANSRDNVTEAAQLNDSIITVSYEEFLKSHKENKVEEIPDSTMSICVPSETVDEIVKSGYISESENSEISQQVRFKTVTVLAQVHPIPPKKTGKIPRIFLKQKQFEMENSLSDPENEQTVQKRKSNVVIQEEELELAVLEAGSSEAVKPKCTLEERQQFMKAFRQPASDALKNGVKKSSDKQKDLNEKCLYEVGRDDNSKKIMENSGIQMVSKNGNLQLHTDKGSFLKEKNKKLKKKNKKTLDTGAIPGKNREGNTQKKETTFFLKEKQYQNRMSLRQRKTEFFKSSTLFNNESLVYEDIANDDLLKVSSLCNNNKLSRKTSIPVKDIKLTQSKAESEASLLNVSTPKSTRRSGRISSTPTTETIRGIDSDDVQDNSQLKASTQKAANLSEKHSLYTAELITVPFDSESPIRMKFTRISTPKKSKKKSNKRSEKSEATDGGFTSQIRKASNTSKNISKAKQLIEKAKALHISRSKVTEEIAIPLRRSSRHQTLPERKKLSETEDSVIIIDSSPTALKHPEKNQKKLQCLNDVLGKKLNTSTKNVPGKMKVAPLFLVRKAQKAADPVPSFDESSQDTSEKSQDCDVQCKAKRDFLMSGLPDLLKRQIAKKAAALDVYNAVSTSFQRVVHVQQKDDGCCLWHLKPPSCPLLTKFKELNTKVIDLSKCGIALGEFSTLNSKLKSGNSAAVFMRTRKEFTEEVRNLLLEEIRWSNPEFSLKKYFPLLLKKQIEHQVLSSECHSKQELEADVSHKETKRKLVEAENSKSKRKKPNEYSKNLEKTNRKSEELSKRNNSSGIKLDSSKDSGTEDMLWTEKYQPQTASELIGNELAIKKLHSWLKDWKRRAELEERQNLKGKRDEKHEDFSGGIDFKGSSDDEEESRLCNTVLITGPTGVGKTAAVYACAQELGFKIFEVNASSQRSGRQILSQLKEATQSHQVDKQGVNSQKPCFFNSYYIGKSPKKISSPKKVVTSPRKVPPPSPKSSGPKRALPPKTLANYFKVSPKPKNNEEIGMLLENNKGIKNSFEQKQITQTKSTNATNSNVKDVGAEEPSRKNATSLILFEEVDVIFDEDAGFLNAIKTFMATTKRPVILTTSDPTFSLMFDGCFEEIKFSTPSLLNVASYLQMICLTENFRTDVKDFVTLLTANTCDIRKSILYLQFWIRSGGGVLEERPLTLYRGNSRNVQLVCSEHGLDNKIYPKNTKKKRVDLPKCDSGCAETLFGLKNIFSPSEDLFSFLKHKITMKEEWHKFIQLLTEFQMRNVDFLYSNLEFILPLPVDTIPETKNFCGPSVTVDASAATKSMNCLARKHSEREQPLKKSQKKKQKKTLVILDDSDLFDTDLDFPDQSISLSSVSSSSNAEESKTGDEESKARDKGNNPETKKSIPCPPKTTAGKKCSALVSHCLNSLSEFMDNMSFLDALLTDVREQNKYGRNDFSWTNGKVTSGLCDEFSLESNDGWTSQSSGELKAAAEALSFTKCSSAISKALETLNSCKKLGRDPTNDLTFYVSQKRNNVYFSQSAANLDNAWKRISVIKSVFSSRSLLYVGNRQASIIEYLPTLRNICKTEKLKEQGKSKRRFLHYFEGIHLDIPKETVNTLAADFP

Take `NC(C(=O)N[C@@H]1C(=O)N2C(C(=O)O)=C(Cl)CS[C@H]12)c1ccccc1` (stereo partly specified): the outcome in experiment [1] and in experiment [9] was inactive. In addition, the Potency result in experiment [2], in experiment [3], in experiment [4], in experiment [5], in experiment [6] and in experiment [8] was “inactive” in each case. Moreover, the Potency entry in [10], in experiment [11], in experiment [12], in [13], in [14] and in experiment [15] was “inactive” throughout. Further, the Potency result in experiment [16] and in experiment [17] was “inactive” throughout. Further, in experiment [7], the activation was 0.938% (inactive). The viability change in [8] turned out to be 1.5%.
In the case of `NCCNS(=O)(=O)c1cccc2c(Cl)cccc12`, the result in experiment [1] and in [9] was inactive. Also, the Potency entry in experiment [2], in experiment [3], in [4], in experiment [5], in experiment [6] and in experiment [8] was “inactive” each time. Moreover, the Potency result in [10], in [11], in experiment [12], in experiment [13], in experiment [14] and in experiment [15] was “inactive” throughout. In addition, the Potency entry in experiment [16] is “inactive”. Besides, the activation in [7] was 2.62% (inactive). Besides, the viability change in experiment [8] was -10.5%.
For the molecule `NS(=O)(=O)c1cccc2c1c([N+](=O)[O-])cc1nc(O)c(O)nc12`, the outcome in experiment [1] was inactive. Besides, the Potency result in [2], in experiment [3], in experiment [4], in experiment [5], in experiment [6] and in experiment [8] was “inactive” in each case. Besides, the Potency entry in experiment [10], in experiment [11], in experiment [13], in experiment [14] and in [17] was “inactive” throughout. In addition, the activation in experiment [7] is 0.875% (inactive). Also, the viability change in experiment [8] was -15.2%.
For the molecule `O=c1[nH]c2cc(Cl)ccc2c(O)c1-c1ccc(Oc2ccccc2)cc1`, the outcome in experiment [1] and in experiment [9] was inactive. For the same molecule, the Potency entry in [2], in experiment [3], in experiment [4], in experiment [5], in [6] and in [10] was “inactive” each time. Moreover, the Potency result in experiment [11], in [12], in [13], in [14], in experiment [15] and in experiment [16] was “inactive” in each case. The Potency result in [17] is “inactive”. Also, in [7], the activation was 0.5% (inactive).
Consider `NCCCCN=C(N)N`, for which the result in [1] and in experiment [9] was inactive. Also, the Potency entry in [2], in experiment [3], in experiment [4], in experiment [5], in experiment [6] and in experiment [8] was “inactive” in each case. Also, the Potency result in experiment [10], in experiment [11], in experiment [12], in [13], in experiment [15] and in experiment [16] was “inactive” throughout. In addition, the Potency entry in [17] was “inactive”. Further, the activation in experiment [7] was 0.812% (inactive). In addition, the viability change in experiment [8] is -0.37%.
As for `CC(N)(Cc1ccc(O)c(O)c1)C(=O)O` (stereo unspecified), the outcome in [18] and in experiment [9] was inactive. Further, the Potency result in experiment [2], in [4], in experiment [5], in experiment [6], in experiment [8] and in [10] was “inactive” in each case. Besides, the Potency entry in experiment [11], in experiment [12], in experiment [15] and in experiment [17] was “inactive” in each case. Moreover, the activation in experiment [7] was 0% (inactive). Moreover, the viability change in experiment [8] was -0.588%.

Source of the values: PubChem BioAssay (NCATS).
